PubChem BioAssay (EPA / NIEHS)
Several values for one entry are separate records, joined by “and”; a condition that tells them apart may be missing. Equal entries are not always repeated. Some compounds were tested as several samples or in several runs, with calls that do not always agree. Activity calls are given as the source filed them. How the source made its calls: active means hit-call score of the fitted dose curve at least 0.9, where 1 is the maximum; inactive means score below 0.9.

Key:
[1] = read-out: Pselectin, SELP (gene 6403); assay: BSK_4H_Pselectin: BioMAP Diversity Plus: 4H Assay for Pselectin Biomarker Activity (AID 2283026); details: primary human endothelial cells (HUVEC); actives raise or lower the signal
Summary of the method: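 Endothelial primary cells (human umbilical vein) are dosed, incubated 24 h, and assayed for surface P-selectin by ELISA; responses in either direction are fitted relative to the DMSO negative control.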

[2] = BSK_4H_SRB: Viability Assessment in the BioMAP Diversity Plus: 4H Assay (AID 2283027); details: primary human endothelial cells (HUVEC);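 further: cells exposed to compound for 24 h before staining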;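 on AC50: curves fitted both ways versus DMSO so AC50 may be loss or gain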
Summary of the method: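 Cytotoxicity readout: sulforhodamine B (0.1%) staining of total protein after 10% TCA fixation, measured at 560 nm in human umbilical vein endothelium at 24 h. DMSO set the baseline; fitting was bidirectional.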

[3] = read-out: Human Leukocyte Antigen - DR isotype (HLADR), HLA-DRA (gene 3122); assay: BSK_BE3C_HLADR: BioMAP Diversity Plus: BE3C Assay for Human Leukocyte Antigen - DR isotype (HLADR) Biomarker Activity (AID 2283032); details: primary human bronchial epithelial cells; actives raise or lower the signal
Summary of the method: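 Chemicals are dosed onto BE3C bronchial epithelial cultures of human origin and left 24 h. HLA-DR is then measured by ELISA, and the endpoint is fitted in both directions using DMSO as the activity baseline.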

[4] = read-out: Human Leukocyte Antigen - DR isotype (HLADR), HLA-DRA (gene 3122); assay: BSK_CASM3C_HLADR: BioMAP Diversity Plus: CASM3C Assay for Human Leukocyte Antigen - DR isotype (HLADR) Biomarker Activity (AID 2283043); details: primary human coronary artery smooth muscle cells; actives raise or lower the signal;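 further: cell-surface HLA-DR protein level quantified by ELISA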
[5] = read-out: Macrophage colony-stimulating factor (MCSF), CSF1 (gene 1435); assay: BSK_CASM3C_MCSF: BioMAP Diversity Plus: CASM3C Assay for Macrophage colony-stimulating factor (MCSF) Biomarker Activity (AID 2283044); details: primary human coronary artery smooth muscle cells; actives raise or lower the signal;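 further: M-CSF protein amount quantified by ELISA after 24 h exposure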
[6] = read-out: Low-density lipoprotein receptor (LDLR), LDLR (gene 3949); assay: BSK_CASM3C_LDLR: BioMAP Diversity Plus: CASM3C Assay for Low-density lipoprotein receptor (LDLR) Biomarker Activity (AID 2283045); details: primary human coronary artery smooth muscle cells; actives raise or lower the signal;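 further: LDLR protein level on the cell surface quantified by ELISA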
[7] = read-out: serum amyloid A (SAA), SAA1 (gene 6288); assay: BSK_CASM3C_SAA: BioMAP Diversity Plus: CASM3C Assay for serum amyloid A (SAA) Biomarker Activity (AID 2283049); details: primary human coronary artery smooth muscle cells; actives raise or lower the signal;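 further: SAA protein level quantified by ELISA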
[8] = BSK_CASM3C_SRB: Viability Assessment in the BioMAP Diversity Plus: CASM3C Assay (AID 2283050); details: primary human coronary artery smooth muscle cells;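 further: total protein by SRB staining as cytotoxicity measure in parallel cultures; cells exposed to compound for 24 h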
[9] = read-out: Vascular cell adhesion molecule 1 (VCAM1), VCAM1 (gene 7412); assay: BSK_CASM3C_VCAM1: BioMAP Diversity Plus: CASM3C Assay for Vascular cell adhesion molecule 1 (VCAM1) Biomarker Activity (AID 2283055); details: primary human coronary artery smooth muscle cells; actives raise or lower the signal;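 further: VCAM-1 protein level quantified by ELISA on the cells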
[10] = read-out: Collagen III, COL3A1 (gene 1281); assay: BSK_hDFCGF_CollagenIII: BioMAP Diversity Plus: hDFCGF Assay for Collagen III Biomarker Activity (AID 2283056); details: primary human foreskin fibroblasts; actives raise or lower the signal
Summary of the method: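 ELISA read-out of collagen III from human skin fibroblast cultures sampled 24 h post-dosing. Values were derived by bidirectional fitting relative to the DMSO vehicle control.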

[11] = read-out: Macrophage colony-stimulating factor (MCSF), CSF1 (gene 1435); assay: BSK_hDFCGF_MCSF: BioMAP Diversity Plus: hDFCGF Assay for Macrophage colony-stimulating factor (MCSF) Biomarker Activity (AID 2283060); details: primary human foreskin fibroblasts; actives raise or lower the signal
Summary of the method: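 Primary human foreskin fibroblasts dosed with chemical; 24 h later, M-CSF quantified by ELISA; curves fitted in both directions vs DMSO negative control.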

[12] = read-out: Interleukin-1 alpha (IL1a), IL1A (gene 3552); assay: BSK_KF3CT_IL1a: BioMAP Diversity Plus: KF3CT Assay for Interleukin-1 alpha (IL1a) Biomarker Activity (AID 2283070); details: primary human keratinocytes with fibroblasts; actives raise or lower the signal
Summary of the method: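 Readout is IL-1a level by ELISA, compared bidirectionally with DMSO as baseline. Cells: human keratinocytes co-cultured with foreskin fibroblasts, harvested 24 h post-dose.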

[13] = read-out: TIMP metallopeptidase inhibitor 2 (TIMP2), TIMP2 (gene 7077); assay: BSK_KF3CT_TIMP2: BioMAP Diversity Plus: KF3CT Assay for TIMP metallopeptidase inhibitor 2 (TIMP2) Biomarker Activity (AID 2283071); details: primary human keratinocytes with fibroblasts; actives raise or lower the signal
Summary of the method: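 Chemicals were dosed onto human skin primary co-cultures of keratinocytes and foreskin fibroblasts, and TIMP-2 was measured by ELISA after 24 hours. Activity in either direction was fitted relative to DMSO.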

[14] = read-out: Interleukin-8 (IL8), CXCL8 (gene 3576); assay: BSK_LPS_IL8: BioMAP Diversity Plus: LPS Assay for Interleukin-8 (IL8) Biomarker Activity (AID 2283078); details: primary human HUVEC with PBMC; actives raise or lower the signal
Summary of the method: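 Readout is IL-8 by ELISA, taken 24 h after compounds were added to LPS-stimulated endothelial/PBMC co-cultures. Both increases and decreases relative to DMSO control were scored through bidirectional fitting.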

[15] = read-out: Monocyte Chemoattractant Protein-1 (MCP1), CCL2 (gene 6347); assay: BSK_LPS_MCP1: BioMAP Diversity Plus: LPS Assay for Monocyte Chemoattractant Protein-1 (MCP1) Biomarker Activity (AID 2283081); details: primary human HUVEC with PBMC; actives raise or lower the signal;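 on AC50: secreted MCP-1 protein quantified by ELISA in culture supernatant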
Summary of the method: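 Human endothelial–PBMC co-cultures were dosed with chemical, then LPS-driven MCP-1 levels were quantified by ELISA at 24 h. Activity in either direction was fitted versus DMSO negative control.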

[16] = read-out: Tumor necrosis factor (Homo sapiens) (UniProt P01375); assay: BSK_LPS_TNFa: BioMAP Diversity Plus: LPS Assay for Tumour Necrosis Factor alpha (TNFa) Biomarker Activity (AID 2283085); details: primary human HUVEC with PBMC; actives raise or lower the signal;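 on AC50: TNFa protein level quantified by ELISA in the co-culture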
Summary of the method: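 Cells (umbilical vein endothelium plus peripheral blood mononuclear cells) were dosed with chemical, incubated 24 h, then TNFa was quantified by ELISA; values derive from bidirectional fitting with DMSO as baseline.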

CD38, CD38 (gene 952) = assay: BSK_SAg_CD38: BioMAP Diversity Plus: SAg Assay for CD38 Biomarker Activity (AID 2283087); details: primary human HUVEC with PBMC; actives raise or lower the signal
Summary of the method: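 CD38 quantified by ELISA (fluorescence) in a superantigen-activated endothelial cell–PBMC co-culture at 24 h post-dose. Activity fitted in both directions relative to DMSO; parallel SRB and Alamar Blue cytotoxicity read-outs.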

CD69, CD69 (gene 969) = assay: BSK_SAg_CD69: BioMAP Diversity Plus: SAg Assay for CD69 Biomarker Activity (AID 2283089); details: primary human HUVEC with PBMC; actives raise or lower the signal;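 on AC50: cell surface CD69 protein quantified by ELISA with fluorescence detection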
Summary of the method: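 HUVEC co-cultured with PBMC were dosed with chemical, and CD69 was measured by ELISA with fluorescence read-out 24 h later. Bidirectional curve fitting used DMSO as negative control and activity baseline.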

[17] = read-out: Monocyte Chemoattractant Protein-1 (MCP1), CCL2 (gene 6347); assay: BSK_SAg_MCP1: BioMAP Diversity Plus: SAg Assay for Monocyte Chemoattractant Protein-1 (MCP1) Biomarker Activity (AID 2283090); details: primary human HUVEC with PBMC; actives raise or lower the signal
Summary of the method: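 Values derive from bidirectional fitting of ELISA-measured MCP1 against DMSO controls. Readings were taken 24 h after dosing human vascular endothelial cells co-cultured with peripheral blood mononuclear cells under superantigen stimulation.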

[18] = read-out: E-selectin (Homo sapiens) (UniProt P16581); assay: BSK_SAg_Eselectin: BioMAP Diversity Plus: SAg Assay for Eselectin Biomarker Activity (AID 2283091); details: primary human HUVEC with PBMC; actives raise or lower the signal
Summary of the method: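 Co-culture: HUVEC + PBMC. Dose compound; 24 h. ELISA for E-selectin. Bidirectional fit vs DMSO.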

Measured: AC50

Sequence of Tumor necrosis factor (Homo sapiens) (P01375 whole entry, looked up): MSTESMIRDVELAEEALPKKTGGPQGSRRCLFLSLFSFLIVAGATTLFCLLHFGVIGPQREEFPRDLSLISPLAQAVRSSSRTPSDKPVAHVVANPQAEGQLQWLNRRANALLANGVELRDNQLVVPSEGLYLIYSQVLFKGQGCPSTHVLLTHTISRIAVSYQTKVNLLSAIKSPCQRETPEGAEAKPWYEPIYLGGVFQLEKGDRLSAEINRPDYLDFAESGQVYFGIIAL
Sequence of E-selectin (Homo sapiens) (P16581 whole entry, looked up): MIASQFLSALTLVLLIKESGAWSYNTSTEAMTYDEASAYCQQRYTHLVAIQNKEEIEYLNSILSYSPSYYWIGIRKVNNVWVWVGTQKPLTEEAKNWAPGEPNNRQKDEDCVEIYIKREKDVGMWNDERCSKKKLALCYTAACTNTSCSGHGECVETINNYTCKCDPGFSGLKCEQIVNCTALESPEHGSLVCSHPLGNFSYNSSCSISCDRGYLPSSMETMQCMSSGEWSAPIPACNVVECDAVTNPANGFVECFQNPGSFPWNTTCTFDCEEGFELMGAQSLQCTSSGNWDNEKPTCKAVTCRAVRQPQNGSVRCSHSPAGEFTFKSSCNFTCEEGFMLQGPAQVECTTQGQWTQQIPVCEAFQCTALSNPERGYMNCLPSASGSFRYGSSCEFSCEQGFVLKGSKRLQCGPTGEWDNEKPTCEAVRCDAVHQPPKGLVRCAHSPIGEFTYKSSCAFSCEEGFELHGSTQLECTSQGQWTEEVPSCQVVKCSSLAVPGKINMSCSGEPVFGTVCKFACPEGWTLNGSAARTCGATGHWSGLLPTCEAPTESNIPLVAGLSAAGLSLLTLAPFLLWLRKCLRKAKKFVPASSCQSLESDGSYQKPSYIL

CNC(=O)Oc1cc(C)c(SC)c(C)c1
active: [4] 12.9 µM | [5] 13.3 µM | [6] 7.52 µM | [8] 10.1 µM | [9] 20 µM
inactive: all other assays above

Clc1ccc(-c2ccccc2)cc1
active: [1] 28.2 µM | [2] 35.3 µM
inactive: all other assays above

CCC(C)c1cc([N+](=O)[O-])cc([N+](=O)[O-])c1OC(=O)C=C(C)C (stereo unspecified)
active: [1] 7.89 µM | [2] 20 µM | [3] 11.8 µM | [4] 5.31 µM | [5] 30.7 µM | [6] 31.2 µM | [7] 20 µM | [8] 30.3 µM | [9] 20.5 µM | [10] 5.31 µM | [11] 6.13 µM | [12] 22.8 µM | [13] 21.1 µM | [14] 20 µM | [15] 13.4 µM | [16] 34.5 µM | CD38, CD38 (gene 952) 10.3 µM | CD69, CD69 (gene 969) 8.09 µM | [17] 12.6 µM | [18] 8.28 µM

O=c1[nH]c(Cl)c(Cl)cc1Cl
inactive: all assays above

COC(C)(C)CCC[C@H](C)C/C=C/C(C)=C/C(=O)OC(C)C
inactive: [7] | [8]
active: [1] 25.6 µM | [2] 32.4 µM | [3] 18.5 µM | [4] 20 µM | [5] 13.7 µM | [6] 10.2 µM | [9] 20 µM | [10] 16.6 µM | [11] 22.7 µM | [12] 24.1 µM | [13] 9.64 µM | [14] 33.5 µM | [15] 29.6 µM | [16] 32.7 µM | CD38, CD38 (gene 952) 30.4 µM | CD69, CD69 (gene 969) 18 µM | [17] 20 µM | [18] 20 µM

COc1ccc(CO)cc1
inactive: all assays above

CC1(C)[C@H](C(=O)O[C@H](C#N)c2cccc(Oc3ccccc3)c2)[C@@H]1C=C(Br)Br
inactive: [1] | [2] | [3] | [4] | [5] | [6] | [7] | [8] | [9] | [11] | [12] | [13] | [14] | [15] | [16] | CD38, CD38 (gene 952) | CD69, CD69 (gene 969) | [17] | [18]
active: [4] 11.1 µM | [9] 3.97 µM | [10] 7.51 µM and 4.58 µM | [13] 0.298 µM | CD38, CD38 (gene 952) 2.42 µM | CD69, CD69 (gene 969) 2.07 µM | [18] 1.52 µM

O=c1c2ccccc2c(=O)c2c1cc(Cl)c1[nH]c3c([nH]c12)c(Cl)cc1c(=O)c2ccccc2c(=O)c13
active: [11] 20 µM
inactive: all other assays above

Oc1ccc(C2(c3ccc(O)cc3)c3ccccc3-c3ccccc32)cc1
active: [1] 3.01 µM and 5.41 µM | [2] 11.9 µM | [3] 0.15 µM | [4] 3.97 µM and 2.88 µM | [5] 11.1 µM and 20 µM | [6] 29.5 µM and 28.9 µM | [7] 20 µM | [8] 20 µM | [9] 3.97 µM | [10] 2.68 µM and 2.27 µM | [11] 2.26 µM and 2.51 µM | [12] 8.68 µM and 6.35 µM | [13] 5.37 µM and 5.43 µM | [14] 28.9 µM and 28.2 µM | [15] 16.5 µM and 14.2 µM | [16] 30.9 µM and 36.3 µM | CD38, CD38 (gene 952) 8.99 µM and 9.75 µM | CD69, CD69 (gene 969) 10.6 µM and 9.45 µM | [17] 11.8 µM and 11.2 µM | [18] 10.2 µM and 7.86 µM

Oc1cc(Cl)ccc1Cl
inactive: all assays above

CCc1cc(C)cc(CC)c1-c1c(OC(=O)C(C)(C)C)n2n(c1=O)CCOCC2
active: [3] 3.97 µM | [4] 3.97 µM | [5] 0.975 µM | [6] 2.79 µM | [7] 0.0822 µM | [13] 3.97 µM | [14] 0.016 µM
inactive: all other assays above
